High-throughput results: PubChem, The Scripps Research Institute Molecular Screening Center
This is a sample that favours compounds with a hit; in the whole collection about 4.8% have one here.
hcDAF-12 act: activates DAF-12 receptor from parasite H. contortus | HEK293 hcDAF-12 lit1-tk-luc reporter, luminescence; 0% DMSO, 100% Δ7-dafachronic acid | activation, % at 6.8 µM | 1.4% of 370,000 active | AID 652067;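 active means activation above the mean of all tested compounds plus 3 SD, cut at about 5.5% in these data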;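 further: 100% = response to 3 µM Δ7-dafachronic acid high control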
SMARCA2 activ: SMARCA2 function activation, primary screen; MG213 cells, MMTV-luciferase reporter, dexamethasone, overnight; activation, % at 9.1 µM; 1% of 370,000 active; in the data active means activation above about 7.8%;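 further: 0% = vehicle wells and 100% = reference activator wells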
ssDAF-12 act: activates DAF-12 receptor from parasite S. stercoralis; HEK293 ssDAF-12/GRIP1 lit1-tk-luc reporter, luminescence; % of 3 µM dafachronic acid response; activation, % at 6.8 µM; 1% of 370,000 active; AID 652126;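 active means activation above the mean over all tested compounds plus 3 SD, cut at about 0.9% in these data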;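 further: 0% = DMSO-only wells and 100% = 3 µM delta7-dafachronic acid wells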
hgDAF12 agonist: activates the H. glycines DAF-12 receptor ligand-binding domain | HEK293 GAL4-hgDAF12 UAS-luciferase reporter, agonist luminescence; normalized to butyrate control | activation, % at 6.8 µM | 1.8% of 370,000 active | AID 687014;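 active means activation above a cutoff set at the mean of all screened compounds plus 3 SD, cut at about 10% in these data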;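 further: 0% = DMSO wells and 100% = sodium butyrate wells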
DAX1 inh-1: DAX1 (NR0B1) inhibition, primary screen; HEK293T StAR-luciferase reporter, SF-1/DAX-1 repression relief; inhibition, % at 6.8 µM; 1.1% of 370,000 active; AID 652010;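 active means inhibition above the mean over all tested compounds plus 3 SD, cut at about 3.6% in these data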;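 further: 0% = DAX-1 cells with DMSO and 100% = cells lacking DAX-1 with DMSO; higher inhibition means more luminescence from relief of DAX-1 repression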
DAX1 inh-2: NR0B1 (DAX1) inhibition. AID 504766. 0.99% of 340,000 active. P51843. HEK293 Gal4-DAX1 luciferase reporter, luminescence. inhibition, % at 6.75 µM;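 active means inhibition above the mean over all tested compounds plus 3 SD, cut at about 4.2% in these data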;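 further: 0% = DAX1-transfected cells with DMSO and 100% = empty-vector control cells with DMSO; inhibition shows as a rise in luminescence from relieved DAX1 repression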
Target sequence (P51843 207-470 limits assumed): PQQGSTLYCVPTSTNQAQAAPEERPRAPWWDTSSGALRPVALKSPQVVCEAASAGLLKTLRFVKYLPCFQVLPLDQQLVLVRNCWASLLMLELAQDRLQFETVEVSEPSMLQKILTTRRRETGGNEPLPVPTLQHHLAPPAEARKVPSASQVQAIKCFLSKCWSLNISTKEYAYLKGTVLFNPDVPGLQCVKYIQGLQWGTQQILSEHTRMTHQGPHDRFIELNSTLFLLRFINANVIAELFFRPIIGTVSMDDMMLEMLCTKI
LXR ag: counter-screen for hcDAF-12 agonists: agonists of human LXR-beta; 3,400 tested, under 10 active; HEK293 Gal4-LXR tk-luc reporter, luminescence, 24 h; normalized: DMSO 0%, positive control 100%; activation, % at 6.8 µM; AID 743027; shares compounds with hcDAF-12 act;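 active means mean percent activation of the reporter above a cutoff set as the average over tested compounds plus their standard deviation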
hcDAF12 ag: confirmation of H. contortus DAF-12 agonists; shares compounds with hcDAF-12 act; HEK293 hcDAF-12 lit1-tk-luc reporter, luminescence; % of Δ7-dafachronic acid response; activation, % at 6.8 µM; 61% of 3,400 active;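 active means mean activation across triplicate tests above the threshold derived from the earlier primary screen, cut at about 5.5% in these data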;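 further: 0% = DMSO only wells and 100% = 3 µM Δ7-dafachronic acid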
* = called active by the depositor.

`O=C(Cc1ccc([N+](=O)[O-])cc1)N1CCc2ccccc2C1` gave hcDAF-12 act 1, SMARCA2 activ -4, ssDAF-12 act -1, hgDAF12 agonist -2, DAX1 inh-1 0 and DAX1 inh-2 1.
COC(=O)C1=C(C)N(Cc2ccccc2C(F)(F)F)C(=NCc2cc(OC)c(OC)c(OC)c2)NC1c1cccc(Cl)c1 (stereo not given) was read as hcDAF-12 act -1, SMARCA2 activ -3, ssDAF-12 act -1, hgDAF12 agonist 0 and DAX1 inh-1 -1.
Screening COc1cccc(-n2c(Cc3cc(=O)[nH]c(=O)[nH]3)nnc2SCC(=O)N2CCCCC2)c1 returned hcDAF-12 act 8.3*, SMARCA2 activ 1, ssDAF-12 act 0, hgDAF12 agonist -1, DAX1 inh-1 -1, DAX1 inh-2 1, LXR ag 0 and hcDAF12 ag 4.
O=C(c1cccs1)c1ccc(-c2cccs2)s1 was read as hcDAF-12 act 14*, SMARCA2 activ 7, ssDAF-12 act 2.1*, hgDAF12 agonist 17*, DAX1 inh-1 3, DAX1 inh-2 -1, LXR ag 2 and hcDAF12 ag 14*.
`COc1ccc(S(=O)(=O)N(C)CC(=O)NCCC2=CCCCC2)cc1C` gave hcDAF-12 act -2, SMARCA2 activ -2, ssDAF-12 act -1, hgDAF12 agonist -4, DAX1 inh-1 0 and DAX1 inh-2 -1.
For Cc1ccc2nc3c(nc2c1)-c1ccccc1C3=O the results were hcDAF-12 act 11*, SMARCA2 activ 0, ssDAF-12 act 1.4*, hgDAF12 agonist 4, DAX1 inh-1 1, DAX1 inh-2 1, LXR ag 0 and hcDAF12 ag 6.2*.
Screening COc1ccccc1CN=c1c([N+](=O)[O-])nn(-c2ccc3c(c2)OCCO3)n1O returned hcDAF-12 act 9.0*, SMARCA2 activ 1, ssDAF-12 act 0, hgDAF12 agonist 11*, DAX1 inh-1 3, DAX1 inh-2 2, LXR ag 0 and hcDAF12 ag 3.
For O=C1NC(c2ccc(Cl)cc2)=COc2ccccc21 the results were hcDAF-12 act 0, SMARCA2 activ -3, ssDAF-12 act 0, hgDAF12 agonist -2, DAX1 inh-1 1 and DAX1 inh-2 1.
For Cc1ccc(C(=O)N/C(=C\c2ccc(-c3ccccc3[N+](=O)[O-])o2)C(=O)NCCCN2CCOCC2)cc1 the results were hcDAF-12 act 7.3*, SMARCA2 activ 1, ssDAF-12 act 0, hgDAF12 agonist -1, DAX1 inh-1 -5, DAX1 inh-2 -1, LXR ag 0 and hcDAF12 ag 2.
CCCC(C)NC(=O)Cc1ccccc1[N+](=O)[O-] (stereo not given) was read as hcDAF-12 act 7.3*, SMARCA2 activ -1, ssDAF-12 act 1.1*, hgDAF12 agonist 3, DAX1 inh-1 1, DAX1 inh-2 1, LXR ag 0 and hcDAF12 ag 5.9*.
`CCOc1ccc(NC(=O)c2ccc(NC(=O)c3ccc(NC(N)=O)cc3)cc2)cc1` gave hcDAF-12 act 0, SMARCA2 activ 6, ssDAF-12 act 0, hgDAF12 agonist 0 and DAX1 inh-1 2.
`CCOc1ccc(CCNC(=O)c2cccnc2N2CCCC2)cc1OCC` gave hcDAF-12 act -1, SMARCA2 activ 0, ssDAF-12 act -1, hgDAF12 agonist 0, DAX1 inh-1 0 and DAX1 inh-2 -2.
Screening Cc1ccc(CNc2nc3ccccc3s2)s1 returned hcDAF-12 act 10*, SMARCA2 activ 5, ssDAF-12 act 1.0*, hgDAF12 agonist 6, DAX1 inh-1 4.0*, DAX1 inh-2 -2, LXR ag 1 and hcDAF12 ag 12*.
For O=C(NCC(c1ccco1)N1CCN(c2ccccc2F)CC1)C1CCCCC1 (stereo not given) the results were hcDAF-12 act -1, SMARCA2 activ 0, ssDAF-12 act -1, hgDAF12 agonist 3, DAX1 inh-1 -2 and DAX1 inh-2 1.
`CN(C)CCNC(=O)c1ccccc1` gave hcDAF-12 act 2, SMARCA2 activ -2, ssDAF-12 act -1, hgDAF12 agonist -1, DAX1 inh-1 1 and DAX1 inh-2 3.
For COc1ccc(/C=N/N2C(C)CCCC2C)cc1O (stereo not given) the results were hcDAF-12 act 8.1*, SMARCA2 activ 3, ssDAF-12 act 0.9*, hgDAF12 agonist 2, DAX1 inh-1 1, DAX1 inh-2 0, LXR ag 0 and hcDAF12 ag 7.4*.
Screening CC(Sc1nnc2n1CCCCC2)C(=O)Nc1ccccc1[N+](=O)[O-] (stereo not given) returned hcDAF-12 act 0, SMARCA2 activ -2, ssDAF-12 act -1, hgDAF12 agonist 2, DAX1 inh-1 -1 and DAX1 inh-2 0.
`CC(=O)C1=C(O)C(=O)N(CCc2ccccc2)C1c1ccccc1[N+](=O)[O-]` (stereo not given) gave hcDAF-12 act 7.3*, SMARCA2 activ 0, ssDAF-12 act 0, hgDAF12 agonist 3, DAX1 inh-1 0, DAX1 inh-2 3, LXR ag 0 and hcDAF12 ag 1.
For CC1CCCC(C)N1/N=C/c1ccc(O)c(O)c1 (stereo not given) the results were hcDAF-12 act 0, SMARCA2 activ 0, ssDAF-12 act -1, hgDAF12 agonist -1, DAX1 inh-1 0 and DAX1 inh-2 1.
`COc1ccc(/C(C)=N/Nc2nc3ccccc3nc2C)cc1OC` gave hcDAF-12 act 8.4*, SMARCA2 activ 3, ssDAF-12 act 0, hgDAF12 agonist 9, DAX1 inh-1 2, DAX1 inh-2 5.1*, LXR ag 0 and hcDAF12 ag 0.
COc1ccc(N(C(=O)CNC(=O)c2ccco2)C(C(=O)NCC2CCCO2)c2ccccc2)cc1OC (stereo not given) was read as hcDAF-12 act -2, SMARCA2 activ -2, ssDAF-12 act -1, hgDAF12 agonist -2, DAX1 inh-1 0 and DAX1 inh-2 -1.
CCOC(=O)NC1(NC(C)C)Oc2ccccc2O1 was read as hcDAF-12 act 2, SMARCA2 activ -4, ssDAF-12 act -1, hgDAF12 agonist -1, DAX1 inh-1 1 and DAX1 inh-2 1.
For CCCN1C(=O)c2cc(C(=O)O)ccc2C1O (stereo not given) the results were hcDAF-12 act 2, SMARCA2 activ 6, ssDAF-12 act -1, hgDAF12 agonist -3, DAX1 inh-1 0 and DAX1 inh-2 0.
For CC(=O)N1CCN(C(=O)c2ccc3oc(CCCc4ccccc4)nc3c2)CC1 the results were hcDAF-12 act 0, SMARCA2 activ 0, ssDAF-12 act -1, hgDAF12 agonist 1, DAX1 inh-1 0 and DAX1 inh-2 0.
